For 20 compounds, Potency results are on record in PubChem BioAssay (Tox21).

Assay [1] deals with Aryl hydrocarbon receptor (Homo sapiens) (UniProt P35869). In words: qHTS assay to identify small molecule that activate the aryl hydrocarbon receptor (AhR) signaling pathway (AID 743085). Further: nearly all actives have a fitted effect of over 15% in size. Further: potency means the concentration at half of the fitted maximal effect.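 On activation: HG2L7.5c1 human HepG2 liver cells with stably integrated DRE-driven firefly reporter; series mostly up to about 70 µM.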 The essentials:
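Luminescence read-out: ONE-Glo reagent, 30 min at room temperature, in HG2L7.5c1 HepG2 reporter cells treated 24 h at 37C. Viability was measured beforehand by CellTiter-Fluor fluorescence after 30 min at 37C.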
For orientation: qHTS replaces the single test concentration by a dilution series.

The nature of assay [2]: qHTS assay to identify small molecule that activate the aryl hydrocarbon receptor (AhR) signaling pathway - cell viability counter screen (AID 743086). Further: nearly all actives have a fitted effect of over 45% in size. Further: potency means the concentration at half of the fitted maximal effect. Summed up:
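HepG2-AhR-luc (HG2L7.5c1) cells, 4000/well, were preincubated 5 h at 37C, exposed to compound in qHTS format for 24 hr at 37C, then given CellTiter-Fluor for 30 min; viability was read as fluorescence in the reporter wells.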

The target in assay [3] is Peroxisome proliferator-activated receptor gamma (Homo sapiens) (UniProt P37231). Kind of assay: qHTS assay to identify small molecule agonists of the peroxisome proliferator-activated receptor gamma (PPARg) signaling pathway (AID 743094; active means well fitted activation curve with a large enough effect in the signal ratio in the repeat runs, not every such curve was filed as active; the % refers to the signal ratio). Summed up:
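HEK293H PPARg-bla cells, 5 h settle at 37C/5% CO2; compound (DMSO) 17 h, 37C; B/G FRET substrate 1 h RT; fluorescence intensity read-out. qHTS format.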

Assay [4] shares this target. Kind of assay: qHTS assay to identify small molecule antagonists of the peroxisome proliferator-activated receptor gamma (PPARg) signaling pathway (AID 743191; calls by dose curve; further: nearly all actives have a fitted effect of over 30% in size; further: potency means the concentration at half of the fitted maximal effect). The essentials:
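GeneBLAzer PPARg UAS-bla HEK293H cells carrying a UAS-driven beta-lactamase reporter were plated at 3000 cells/well, preincubated 5 h at 37C, then given compound for 17 h at 37C; LiveBLAzer B/G FRET substrate was read after 1 h at room temperature.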

A short description of assay [5]: qHTS assay to identify small molecule antagonists of the peroxisome proliferator-activated receptor gamma (PPARg) signaling pathway - cell viability counter screen (AID 743194). Further: nearly all actives have a fitted effect of over 55% in size. Summed up:
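PPARg-UAS-bla HEK293H cells were plated, rested 5 h at 37 C, then treated with compounds plus rosiglitazone (50 nM final) for 17 h at 37 C; viability was then read by CellTiter-Glo luminescence after 30 min at room temperature.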

Assay [6] in a line: qHTS assay for small molecule agonists of the antioxidant response element (ARE) signaling pathway - cell viability counter screen (AID 743203; calls by dose curve; further: nearly all actives have a fitted effect of over 55% in size; further: potency means the concentration at half of the fitted maximal effect). The essentials: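 Luminescence read-out (CellTiter-Glo, 30 min at room temperature) measured cell viability in the same wells as the ARE beta-lactamase reporter. HepG2 ARE-bla cells were treated with compounds for 16 hrs at 37C/5% CO2.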

The nature of assay [7]: qHTS assay for small molecule activators of the heat shock response signaling pathway - cell viability counter screen (AID 743209). Further: nearly all actives have a fitted effect of over 50% in size. Further: potency means the concentration at half of the fitted maximal effect. Summed up:
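HSE-bla HeLa; 1500 cells/well; overnight 37 C, 5% CO2; compound 5 h 37 C; LiveBLAzer B/G substrate 2.5 h RT; CellTiter-Glo 30 min RT; luminescence.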

Assay [8] in a line: qHTS assay for small molecule activators of the heat shock response signaling pathway (AID 743210; active means well fitted activation curve with a large enough effect in the signal ratio in the repeat runs, with a control signal flat, not every such curve was filed as active; the % refers to the signal ratio;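 further: HeLa cells with beta-lactamase reporter driven by heat shock elements; series mostly up to about 63 µM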). Summed up:
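Activation of heat shock element-controlled beta-lactamase expression is measured in HeLa cells by LiveBLAzer FRET fluorescence, with compound exposure lasting 5 h at 37 C and substrate loading 2.5 h at room temperature.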

A short description of assay [9]: qHTS assay to identify small molecule agonists of the peroxisome proliferator-activated receptor delta (PPARd) signaling pathway - cell viability counter screen (AID 743211). Further: nearly all actives have a fitted effect of over 55% in size. Further: potency means the concentration at half of the fitted maximal effect. Summed up: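 Read-out: CellTiter-Glo luminescence, 30 min RT, measured in the same wells as the beta-lactamase reporter. Cells: GeneBLAzer PPAR delta UAS-bla HEK293H, 3000 cells/well, compound exposure 17 h at 37C.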

The nature of assay [10]: qHTS assay for small molecule agonists of the antioxidant response element (ARE) signaling pathway (AID 743202; active means well fitted activation curve with a large enough effect in the signal ratio in the repeat runs, not every such curve was filed as active; the % refers to the signal ratio; further: potency means the concentration at half of the fitted maximal effect). The essentials: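 Steps: seed ARE-bla HepG2 cells (2,000/well); incubate 5 h at 37 C; add compounds by pin tool; incubate 16 h at 37 C; add FRET substrate; read fluorescence after 2 h at RT.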

Several values for one entry are separate records, joined by “and”; a condition that tells them apart may be missing. Equal entries are not always repeated. Results filed as inconclusive are left out. A structure can be active in one record and inactive in another. Activity calls are given as the source filed them. Unless noted, the call rests on the fitted dose curve; in most records, active means well fitted curve in the direction sought with a large enough effect in the repeat runs; inconclusive means weak or mixed curves; inactive means no such curve, though single readings can be large; an effect the other way counts as inactive or inconclusive.

Chain of Peroxisome proliferator-activated receptor gamma (Homo sapiens) (P37231 whole entry, looked up): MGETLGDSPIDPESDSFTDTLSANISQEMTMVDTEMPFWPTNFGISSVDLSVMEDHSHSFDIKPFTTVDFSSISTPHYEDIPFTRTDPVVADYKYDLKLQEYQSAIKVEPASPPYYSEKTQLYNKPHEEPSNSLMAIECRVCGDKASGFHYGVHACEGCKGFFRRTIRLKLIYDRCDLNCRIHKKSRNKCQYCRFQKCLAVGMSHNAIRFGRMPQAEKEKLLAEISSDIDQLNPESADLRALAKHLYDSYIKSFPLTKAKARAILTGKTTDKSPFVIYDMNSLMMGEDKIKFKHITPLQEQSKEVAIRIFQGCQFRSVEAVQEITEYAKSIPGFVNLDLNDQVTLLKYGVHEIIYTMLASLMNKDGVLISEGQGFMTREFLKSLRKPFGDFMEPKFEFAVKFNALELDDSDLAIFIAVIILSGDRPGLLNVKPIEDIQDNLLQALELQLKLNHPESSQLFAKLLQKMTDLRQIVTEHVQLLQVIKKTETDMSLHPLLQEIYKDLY
Chain of Aryl hydrocarbon receptor (Homo sapiens) (P35869 whole entry, looked up): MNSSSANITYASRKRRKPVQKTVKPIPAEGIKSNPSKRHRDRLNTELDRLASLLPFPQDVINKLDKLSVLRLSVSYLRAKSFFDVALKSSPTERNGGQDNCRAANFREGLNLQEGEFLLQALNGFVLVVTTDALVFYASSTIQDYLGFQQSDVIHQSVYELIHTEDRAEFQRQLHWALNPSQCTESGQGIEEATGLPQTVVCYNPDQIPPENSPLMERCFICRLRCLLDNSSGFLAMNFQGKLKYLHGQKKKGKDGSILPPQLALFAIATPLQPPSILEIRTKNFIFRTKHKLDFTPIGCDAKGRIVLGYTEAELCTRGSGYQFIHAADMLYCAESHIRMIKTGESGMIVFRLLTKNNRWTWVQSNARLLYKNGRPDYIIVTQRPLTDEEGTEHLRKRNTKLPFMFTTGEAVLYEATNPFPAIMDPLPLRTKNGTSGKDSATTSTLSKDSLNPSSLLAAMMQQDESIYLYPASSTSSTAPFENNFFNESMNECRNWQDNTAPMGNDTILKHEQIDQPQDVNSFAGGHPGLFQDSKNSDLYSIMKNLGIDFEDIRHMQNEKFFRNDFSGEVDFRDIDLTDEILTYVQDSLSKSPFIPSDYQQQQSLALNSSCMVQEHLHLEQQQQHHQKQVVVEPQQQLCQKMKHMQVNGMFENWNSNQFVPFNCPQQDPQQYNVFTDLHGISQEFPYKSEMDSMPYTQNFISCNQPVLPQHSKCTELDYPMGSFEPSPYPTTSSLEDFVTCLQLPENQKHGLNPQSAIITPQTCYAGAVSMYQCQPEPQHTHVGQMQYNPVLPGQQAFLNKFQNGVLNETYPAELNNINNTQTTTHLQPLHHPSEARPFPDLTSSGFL

With `CSc1cnc(C)cn1`, the Potency entry in assay [1], in assay [2], in assay [3], in assay [4], in assay [5] and in assay [6] was “inactive” throughout. The Potency result in assay [7], in assay [8] and in assay [9] was “inactive” throughout.
In the case of `CCN(C(=O)N(CC)c1ccccc1)c1ccccc1`, the Potency result in assay [1], in assay [2], in assay [3], in [4], in [6] and in assay [7] was “inactive” each time. For the same compound, the Potency result in [8] and in [9] was “inactive” in each case.
In the case of `Cc1onc(-c2c(Cl)cccc2Cl)c1C(=O)N[C@@H]1C(=O)N2[C@@H]1SC(C)(C)[C@@H]2C(=O)O`, the Potency entry in assay [1], in [2], in assay [3], in [4], in [6] and in assay [7] was “inactive” in each case. For the same compound, the Potency result in assay [9] was “inactive”.
Turning to `c1ccc(CSCc2ccccc2)cc1`, the Potency entry in assay [1], in assay [2], in [3], in assay [4], in [5] and in [6] was “inactive” throughout. Further, the Potency entry in assay [7], in assay [8] and in assay [9] was “inactive” in each case.
Regarding `O=[N+]([O-])c1ccccc1Nc1ccccc1`, the Potency result in [1], in [2], in assay [3], in assay [4], in assay [5] and in [10] was “inactive” each time. For the same compound, the Potency entry in [6], in assay [7], in assay [8] and in [9] was “inactive” each time.
Turning to `NC(=O)NS(=O)(=O)c1ccc(N)cc1`, the Potency result in [1], in assay [2], in assay [3], in assay [4], in assay [5] and in assay [10] was “inactive” each time. Further, the Potency result in assay [6], in [7], in assay [8] and in assay [9] was “inactive” each time.
On to `O=C1CCCCCN1SSN1CCCCCC1=O`, for which the Potency entry in [1], in assay [2], in [3], in assay [4], in assay [5] and in assay [10] was “inactive” throughout. For the same compound, the Potency result in assay [6], in [7] and in [9] was “inactive” in each case.
As for `Cc1ccc(O)c(C(C)(C)C)c1`, the Potency result in assay [1], in assay [3], in assay [4], in assay [5] and in [8] was “inactive” in each case. Also, the Potency in assay [2] was 61 µM (active) and inactive; in assay [6] it was 30.6 µM (active) and inactive; in [7] it was 24.5 µM (active) and inactive; in [9], 21.8 µM (active) and inactive.
For `NNc1nc(-c2ccccc2)cs1`, the Potency in assay [1] was 9.97 µM (active); in assay [4] it was 0.504 µM (active). Moreover, the Potency result in assay [2], in assay [3], in [5], in [6] and in [7] was “inactive” in each case.
Take `CCCCN(CCCC)C(=O)N(CCCC)CCCC`: the Potency result in [1], in assay [2], in assay [3], in assay [4], in assay [5] and in assay [6] was “inactive” in each case. For the same compound, the Potency entry in assay [7], in [8] and in assay [9] was “inactive” each time.
As to `C=C(C)C(=O)OCC[N+](C)(C)C`, the Potency result in assay [1], in assay [2], in assay [3], in [5], in [6] and in assay [7] was “inactive” each time. Besides, the Potency entry in assay [8] and in [9] was “inactive” each time. Further, the Potency in [4] was 2.18 µM (active).
`CC[C@H](c1ccc(O)cc1)[C@@H](CC)c1ccc(O)cc1`: the Potency result in assay [1], in assay [2], in [3] and in assay [7] was “inactive” each time. Further, the Potency in [4] is 29.8 µM (active); in assay [10], 4.22 µM (active); in assay [6], 54.5 µM (active) and inactive; in assay [9] it was 54.9 µM (active).
With `Nc1c(Cl)cc(Cl)cc1Cl`, the Potency result in assay [1], in assay [2], in [3], in assay [4], in assay [5] and in assay [10] was “inactive” in each case. In addition, the Potency entry in assay [6], in [7], in assay [8] and in [9] was “inactive” each time.
For the compound `CCCCCOC(=O)CCCC`, the Potency result in assay [1], in [2], in assay [3], in assay [4], in assay [5] and in [10] was “inactive” in each case. In addition, the Potency result in assay [6], in assay [7] and in [9] was “inactive” each time.
Take `CC(=O)OCC(C)OC(C)=O` (centres undefined): the Potency entry in [1], in assay [2], in assay [3], in assay [4], in assay [5] and in [6] was “inactive” each time. Moreover, the Potency entry in [7] and in [9] was “inactive” throughout.
Take `CCC(N)(CO)CO`: the Potency result in assay [1], in assay [2], in [3], in [4], in [5] and in assay [6] was “inactive” in each case. For the same compound, the Potency result in [7], in assay [8] and in assay [9] was “inactive” in each case.
Turning to `CC(=O)SC[C@@H](Cc1ccccc1)C(=O)NCC(=O)OCc1ccccc1`, the Potency entry in assay [1], in assay [2], in [3], in assay [4], in assay [5] and in assay [10] was “inactive” in each case. Also, the Potency result in assay [6], in [7] and in assay [8] was “inactive” each time.
Regarding `C1CCCC1`, the Potency entry in assay [1], in assay [2], in [3], in assay [4], in assay [5] and in [6] was “inactive” each time. The Potency result in assay [7], in assay [8] and in assay [9] was “inactive” in each case.
Turning to `O=c1[nH]cnc2nc[nH]c12`, the Potency result in assay [1], in assay [2], in assay [3], in assay [5], in assay [10] and in assay [6] was “inactive” throughout. Besides, the Potency entry in assay [7], in assay [8] and in assay [9] was “inactive” in each case.
As for `O=C(OC[C@H]1O[C@@H](OC(=O)c2cc(O)c(O)c(OC(=O)c3cc(O)c(O)c(O)c3)c2)[C@H](OC(=O)c2cc(O)c(O)c(OC(=O)c3cc(O)c(O)c(O)c3)c2)[C@@H](OC(=O)c2cc(O)c(O)c(OC(=O)c3cc(O)c(O)c(O)c3)c2)[C@@H]1OC(=O)c1cc(O)c(O)c(OC(=O)c2cc(O)c(O)c(O)c2)c1)c1cc(O)c(O)c(OC(=O)c2cc(O)c(O)c(O)c2)c1`, in [1], the Potency result was “inactive”. Moreover, the Potency in assay [2] is 21.1 µM (active) and 16.5 µM (active).
